# Assay results published in PubChem BioAssay (NCATS).
# Activity calls are given as the source filed them. Calls follow the shape of the dose curve; as a rule, active = well fitted curve in the direction sought with a large enough effect; inconclusive = small, poorly fitted or top-dose-only effect, or another doubt; inactive = no such curve, though single readings can be large or run the other way.
# Molecular target: Hexokinase-4 (Homo sapiens) + Glucokinase regulatory protein (Homo sapiens) (UniProt P35557+Q14397)
# Assay: qHTS assay for inhibitors of recombinant human GCK-GKRP interaction: ADP-Glo assay (AID 743206)
# Conditions: ADP-Glo luminescence, 60 min, 0% = vehicle-only wells with enzyme present; series mostly up to 76.9 µM
# Source text: Glucokinase (GCK) is a glucose sensor in hepatocytes and pancreatic beta-cells. Hepatic GCK is regulated by glucokinase regulatory protein (GKRP), which is predominantly localized to the liver. GKRP binds to GCK inhibiting its activity in the fasting state while in the presence of glucose the GKRP is displaced. There is an additional layer of regulation by fructose 1-phosphate and fructose 6-phosphate, which inhibit and enhance the GCK-GKRP interaction, respectively. GCK plays a role in glucose homeostasis and there is an interest in the development of strategies to activate GCK to lower blood glucose levels in type 2 diabetes. To date the majority of effort has focused on direct activation of GCK and the assays developed herein look to activate GCK by inhibiting its binding to GKRP. A compound that inhibits the interaction of GCK with GKRP could be important for the treatment of diabetes and can also be used as a tool compound to further elucidate GCK-GKRP biology. To that end, we have developed a sensitive HTS biochemical assay where in GCK activity is coupled to luciferase to interrogate the GCK-GKRP interaction. This assay was screened against a small compound library to look for modulators of activity.
# 2 uL of 15 nM GST-GCK and 15 nM FLAG-GKRP proteins with 2 uM S6P (columns 1-2, 4-48; Millipore, Billerica, MA) are dispensed into Greiner, white solid-bottom 1536-well assay plates; columns 3 receive buffer without GCK as a control for maximum inhibition. Compounds (23 nL) are then transferred via Kalypsys pin tool equipped with 1536-pin array (10 nL slotted pins, V&P Scientific, San Diego, CA). The library compounds are in columns 5-48 and columns 1-4 serve as controls with DMSO in columns 1 and 3 and 26 mM 1:1.5 fold serial of gluckokinase activator (GKA-EMD) in column 2 and 26 mM of the glucokinase activator (GKA-EMD) in column 4. Following addition of compound, 1 uL of ATP […] is added, and the plate is incubated for 60 minutes at room temperature. The amount of ADP is then quantified by the ADP-Glo Kit (Promega, Madison, WI). First, 2 uL of the first kit reagent is added, and the reaction is incubated for 45 minutes; then, 4 uL of the second kit reagent are added and the reaction is incubated for 30 minutes at which time the luminescence is read on a Viewlux plate reader (Perkin-Elmer, Waltham, MA). The final concentration of reagents in the reaction are 0.4 mM ATP, 25 mM Hepes pH 7.6, 25 mM KCl, 2 mM MgCl2, 1 mM DTT, 0.025% BSA, 0.01% Tween 20, 5 mM glucose. Data are normalized to DMSO-treated control columns with (maximum signal) and without (minimum signal) enzyme.
# Sequence of Hexokinase-4 (Homo sapiens) + Glucokinase regulatory protein (Homo sapiens) (P35557 whole entry, looked up): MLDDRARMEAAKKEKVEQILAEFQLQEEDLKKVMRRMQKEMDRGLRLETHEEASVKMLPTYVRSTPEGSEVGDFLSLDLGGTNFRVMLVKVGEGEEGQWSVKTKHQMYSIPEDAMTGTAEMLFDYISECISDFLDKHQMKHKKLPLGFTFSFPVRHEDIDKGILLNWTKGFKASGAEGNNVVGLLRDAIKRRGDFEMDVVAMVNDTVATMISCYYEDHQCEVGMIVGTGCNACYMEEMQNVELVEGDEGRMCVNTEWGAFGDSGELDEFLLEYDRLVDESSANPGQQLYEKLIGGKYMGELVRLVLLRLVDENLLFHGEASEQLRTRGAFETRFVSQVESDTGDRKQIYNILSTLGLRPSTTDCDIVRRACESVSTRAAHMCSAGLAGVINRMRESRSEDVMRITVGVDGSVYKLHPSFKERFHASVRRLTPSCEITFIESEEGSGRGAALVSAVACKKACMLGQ
# Sequence of Hexokinase-4 (Homo sapiens) + Glucokinase regulatory protein (Homo sapiens) (Q14397 whole entry, looked up): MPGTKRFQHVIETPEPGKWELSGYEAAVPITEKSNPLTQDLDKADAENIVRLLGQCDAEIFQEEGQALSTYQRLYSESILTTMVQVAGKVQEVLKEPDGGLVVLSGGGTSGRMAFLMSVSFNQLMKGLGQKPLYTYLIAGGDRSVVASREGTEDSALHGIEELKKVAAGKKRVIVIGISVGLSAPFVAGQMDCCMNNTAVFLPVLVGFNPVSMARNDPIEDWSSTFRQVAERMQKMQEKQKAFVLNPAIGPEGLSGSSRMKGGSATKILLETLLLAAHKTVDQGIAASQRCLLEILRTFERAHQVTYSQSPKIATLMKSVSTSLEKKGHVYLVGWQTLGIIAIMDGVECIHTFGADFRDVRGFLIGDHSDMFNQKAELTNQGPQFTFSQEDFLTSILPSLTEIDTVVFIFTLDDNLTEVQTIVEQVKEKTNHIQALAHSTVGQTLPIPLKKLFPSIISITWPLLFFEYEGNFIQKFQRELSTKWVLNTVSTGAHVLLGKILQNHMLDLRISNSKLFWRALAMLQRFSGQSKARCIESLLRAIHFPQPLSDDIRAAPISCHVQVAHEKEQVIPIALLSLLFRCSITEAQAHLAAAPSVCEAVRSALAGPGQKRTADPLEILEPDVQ
row,SMILES,outcome
1,COC(=O)[C@H]1[C@H]2C[C@H]3c4[nH]c5ccccc5c4CCN3C[C@H]2CC[C@@H]1O,inactive
2,CC(=O)O[C@H]1C[C@@H]2CC[C@@H]3[C@H](CC[C@@]4(C)[C@H]3C[C@H]([N+]3(C)CCCCC3)[C@@H]4OC(C)=O)[C@@]2(C)C[C@@H]1[N+]1(C)CCCCC1,inactive
3,CCC(NC(C)C)C(O)c1ccc(O)c(O)c1 (stereo not given),inactive
4,O=C1CCC(c2ccc(-n3ccnc3)cc2)=NN1,inactive
5,CNCCC=C1c2ccccc2CCc2ccccc21,inactive
6,COc1cc2c(cc1O)CC[C@@H]1[C@@H]2CC[C@]2(C)[C@@H](O)CC[C@@H]12,inactive
7,C1CCc2nnnn2CC1,inactive
8,CN1C2CCC1CC(OC(=O)c1c[nH]c3ccccc13)C2 (stereo not given),inactive
9,CC(C)COC(=O)OCN1C(=O)CN(CCN2CC(=O)N(COC(=O)OCC(C)C)C(=O)C2)CC1=O,inactive
10,C[C@]12CC[C@@H]3c4ccc(O)cc4CC[C@H]3[C@@H]1CC[C@@H]2O,inactive
11,CC1(C)CCC(NC(=O)[C@@H](N)CCC(=O)O)CC1,inactive
12,C[C@@H]1C(=O)NC2=Nc3cccc(Cl)c3CN21,inactive
13,C[N+]1(CCCCC[N+]2(C)CCCC2)CCCC1,inactive
14,CCCn1c(=O)[nH]c(=O)c2[nH]cnc21,inactive
15,CC(CCc1ccccc1)NCC(O)c1ccc(O)c(C(N)=O)c1 (stereo not given),inactive
16,N[C@@H](Cc1cnc[nH]1)C(=O)O,inactive
17,N[C@H](CO)C(=O)O,inactive
18,Nc1cc(Cl)c(NC2=NCCN2)c(Cl)c1,inactive
19,CC[C@H](C)C(=O)O[C@H]1CCC=C2C=C[C@H](C)[C@H](CC[C@@H]3C[C@@H](O)CC(=O)O3)[C@H]21,inactive
20,CNCCC(Oc1ccccc1C)c1ccccc1 (stereo not given),inactive
21,CC(C)C[C@H]1C(=O)N2CCC[C@H]2[C@]2(O)O[C@](NC(=O)[C@@H]3C=C4c5cccc6[nH]c(Br)c(c56)C[C@H]4N(C)C3)(C(C)C)C(=O)N12,inactive
22,CCCC1O[C@@H]2C[C@H]3[C@@H]4CCC5=CC(=O)C=C[C@]5(C)[C@H]4[C@@H](O)C[C@]3(C)[C@]2(C(=O)CO)O1 (stereo not given in full),inactive
23,COc1cc(NS(C)(=O)=O)ccc1Nc1c2ccccc2nc2ccccc12,inactive
24,Oc1ccc(O)cc1,inactive
25,O=C(O)c1cc2cc(Cc3cccnc3)ccc2o1,inactive
